From PubChem BioAssay
DT40 TDP1 no CPT = qHTS for Inhibitors of human tyrosyl-DNA phosphodiesterase 1 (TDP1): qHTS in cells in absence of CPT. DT40 Tdp1-/- hTDP1 cells, no CPT, ATP luminescence, 48 h. Potency, µM (series often up to 46.2 µM), without a hit: at the highest dose activity change, negative = growth inhibition, hits mostly inhibitors. actives 15% (n = 420,000); also: nearly all actives have a fitted effect of over 55% in size
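Growth kinetics read by CellTiter-Glo luminescence after ≥48 hr at 37 °C. Cells: DT40 Tdp1-/- stably carrying human TDP1, 400 per well, compound exposure in the absence of CPT (DMSO vehicle).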
RORg inh = qHTS for inhibitors of ROR gamma transcriptional activity; Nuclear receptor ROR-gamma (Mus musculus), P51450; Drosophila S2 Gal4-RORgamma UAS-luciferase reporter, 20 h; Potency, µM (series often up to 53.6 µM), for inactives: at the highest dose activity change, negative = inhibition, most hits filed as inhibitors; actives 5.4% (n = 310,000); AID 2551, 2010; also: nearly all actives have a fitted effect of over 60% in size
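Read-out: Photinus luciferase luminescence; inhibitors lower reporter signal. Insect Schneider cells with Gal4-ROR gamma fusion under metallothionein promoter, UAS reporter; 700 uM final copper sulfate induction, 20 hr, ambient temperature.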
DT40 TDP1 CPT = qHTS for Inhibitors of human tyrosyl-DNA phosphodiesterase 1 (TDP1): qHTS in cells in presence of CPT; actives 12% (n = 420,000); Potency, µM (top dose mostly 46.2 µM), without a hit: at the highest dose activity change, negative = growth inhibition, actives largely listed as inhibitors; chicken DT40 Tdp1-/-;hTDP1 cells + 20 nM CPT, ATP luminescence, 48 h; also: nearly all actives have a fitted effect of over 55% in size
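Chicken DT40 Tdp1-/- cells stably complemented with human TDP1 were seeded at 400 cells/well in medium containing 20 nM camptothecin, exposed to pin-transferred compounds, and grown at 37 °C for at least 48 hr. Viability was read as ATP luminescence.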
ELG1 repair inh = qHTS screen for small molecules that inhibit ELG1-dependent DNA repair in human embryonic kidney (HEK293T) cells expressing luciferase-tagged ELG1; HEK293T ELG1-luciferase reporter, luminescence, 16 h; DNA damage induced by 5-fluorouridine; Potency, µM (titrated, usually from 46.1 µM), for inactives: top-dose activity change, negative = inhibition, usual class: inhibitors; actives 2.3% (n = 330,000); AID 504467, 2011; also: nearly all actives have a fitted effect of over 55% in size
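Step one: seed 2,000 cells per well. Step two: pin-transfer compound or DMSO alongside 5-fluorouridine. Step three: incubate 16 hr, 37 °C, 5% CO2. Step four: add ONE-Glo, wait 30 min, read luminescence.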
VP16 counter = VP16 counterscreen qHTS for inhibitors of ROR gamma transcriptional activity; Drosophila S2 Gal4-VP16 UAS-luciferase, luminescence, 20 h; Potency, µM (series often up to 53.6 µM), without a hit: at the top dose activity, negative = inhibition, most hits filed as inhibitors; actives 3.5% (n = 310,000);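 also: Gal4-VP16 expression switched on by copper sulfate through the metallothionein promoter; nearly all actives have a fitted effect of over 50% in size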
ALOX12 inh = Primary qHTS assay for inhibitors of human arachidonate 12S-lipoxygenase (ALOX12): Round 2. Potency, µM (highest dose often 108 µM), for inactives: at the highest dose activity change, negative = inhibition, hits mostly inhibitors. Polyunsaturated fatty acid lipoxygenase ALOX12 (Homo sapiens), P18054. actives 1.1% (n = 580,000). AID 1671190, 2021. purified 12hLO, xylenol orange hydroperoxide absorbance
Target sequence (P18054 whole entry, looked up): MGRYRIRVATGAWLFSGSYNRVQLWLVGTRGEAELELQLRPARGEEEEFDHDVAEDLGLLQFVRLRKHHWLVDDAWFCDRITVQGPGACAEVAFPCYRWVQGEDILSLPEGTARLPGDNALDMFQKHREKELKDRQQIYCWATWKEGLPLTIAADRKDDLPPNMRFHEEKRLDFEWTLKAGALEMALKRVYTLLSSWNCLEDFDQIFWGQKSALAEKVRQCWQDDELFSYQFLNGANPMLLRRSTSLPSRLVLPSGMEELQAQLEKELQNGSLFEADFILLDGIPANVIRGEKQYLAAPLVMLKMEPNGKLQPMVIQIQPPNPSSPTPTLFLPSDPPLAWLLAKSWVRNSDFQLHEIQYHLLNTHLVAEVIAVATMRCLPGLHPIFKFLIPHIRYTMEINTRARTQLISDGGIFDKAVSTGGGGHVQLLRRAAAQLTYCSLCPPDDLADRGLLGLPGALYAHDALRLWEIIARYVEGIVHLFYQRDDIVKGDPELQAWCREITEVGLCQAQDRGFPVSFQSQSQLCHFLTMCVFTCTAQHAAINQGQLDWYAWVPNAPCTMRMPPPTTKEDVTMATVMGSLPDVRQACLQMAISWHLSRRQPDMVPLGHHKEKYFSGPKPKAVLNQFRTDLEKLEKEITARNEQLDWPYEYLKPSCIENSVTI
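Hydroperoxide product was detected by ferrous iron/xylenol orange as the 573 to 405 nm absorbance ratio. Arachidonic acid at 40 uM (final) was turned over for 30 min at room temperature by 150 nM human 12hLO, pH 7.0 Hepes buffer, after 15 min compound preincubation.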
Active calls of the source: *; ? = inconclusive; . = no result given; [ ] = remark or other dose. A selection: hits, their analogues and other compounds. The true share with any hit is near 15%. Calls follow the shape of the dose curve; as a rule, active = well fitted curve in the direction sought with a large enough effect; inconclusive = small, poorly fitted or top-dose-only effect, or another doubt; inactive = no such curve, though single readings can be large; an effect the other way counts as inactive or inconclusive. % is scaled to controls: 0 for no effect and ±100 for the full control effect; potency is read from the fitted curve at half-maximal effect.

SMILES	DT40 TDP1 no CPT	RORg inh	DT40 TDP1 CPT	ELG1 repair inh	VP16 counter	ALOX12 inh
CCC1CCCCN1C(=O)C1CC(c2cc(Cl)c(OC)cc2OC)=NO1 (stereo not drawn)	-16%	19%	?	-26%	5%	21%
COc1ccc(C2NC(=O)N(CC(=O)NC(C)C)C3=C2C(=O)OC3)cc1 (stereo not drawn)	.	.	.	.	.	53%
COc1ccccc1NC(=S)NC1CCCCCC1	18µM*	6.3µM*	?	-5%	4µM*	?
COc1cccc2c(Nc3cccc(O)c3)cc(C)nc12	.	.	.	.	.	9%
Cc1cc(Cl)cc2sc(NC(=O)c3ccco3)nc12	-5%	-6%	12%	?	?	.
Cc1c(C(=O)NCCN(C)C)oc2ccc(S(=O)(=O)N3CCC4(CC3)OCCO4)cc12	-7%	-4%	1%	15%	-20%	-19%
Cn1c(N)c(C(=O)CSc2nnc(Cc3cccs3)n2C2CC2)c(=O)n(C)c1=O	-14%	.	-12%	24%	.	78%
COCCCN(C(=S)Nc1cccc(Cl)c1)C(C)c1ccncc1 (stereo not drawn)	-16%	-2%	-21%	-11%	-14%	-12%
c1ccc(C(c2ccccc2)N2CCN(c3nc4ccccc4n4cnnc34)CC2)cc1	3.7µM*	-91%	?	?	13µM*	17%
CSc1cccc(NC(=O)N[C@H]2CCN(C(=O)c3cccn3C)[C@@H]2C(=O)N[C@@H](Cc2cccs2)C(N)=O)c1	.	.	.	.	.	-2%
Nc1nonc1-n1nnc(C(=O)N/N=C/c2cccnc2)c1CSC1=NCCS1	?	29%	-4%	-15%	-4%	-9%
COC(=O)C1CC23C=CCN4CCC5(c6ccccc6NC15C2C)C43 (stereo not drawn)	1.3µM*	0%	1µM*	?	-5%	?
O=C(O)CCC(=O)OCCN(Cc1ccc(Oc2ccc([N+](=O)[O-])cc2)cc1)C(=O)C(Cl)Cl	?	.	18µM*	.	.	-12%
COc1ccc(-c2cc(C(=O)N3CCN(c4cccc(C)c4C)CC3)c3ccccc3n2)cc1OC	13µM*	.	?	?	.	.
COc1cc(C(=O)c2cc3c(cc2C)OCO3)cc(OC)c1OC	0.023µM*	.	0.023µM*	.	.	3%
CCc1ccc(S(=O)(=O)N2CC(COC)C3(CCNCC3)C2)cc1 (stereo not drawn)	.	.	.	.	.	4%
CC(C)c1noc(COc2ccc(C(N)=O)cc2)n1	.	.	.	.	.	-6%
COCCn1c(CN2CCN(C(c3ccccc3)c3ccccc3)CC2)nc2c1c(=O)n(C)c(=O)n2C	16µM*	12%	?	10%	0%	0%
Brc1ccc(-c2noc(Cc3ccccc3)n2)cc1	.	.	.	.	.	-2%
Cc1ccc(Nc2nnc(SCC(=O)Nc3cccc(S(=O)(=O)NC4=NCCCCC4)c3)s2)c(C)c1	26µM*	-26%	?	?	1%	2%
O=C(CSc1nnc(SCc2ccc(Cl)cc2)s1)N/N=C/c1c[nH]c2ccccc12	?	11µM*	?	-1%	8.9µM*	-15%
Cc1cccc2cc(C(=O)N3CCCC(Nc4ccc(F)cc4)C3)oc12 (stereo not drawn)	.	.	.	.	.	5%
CCn1c(/C=C/c2c[nH]c3ccccc23)nc2ccccc2c1=O	3.3µM*	20%	?	?	?	-22%
Cc1ccc(S(=O)(=O)NC[C@H]2OC[C@@H](N(C)C)[C@@H]2O)cc1	.	.	.	.	.	-9%[176 µM]
CC(NS(C)(=O)=O)C(c1cccs1)N1CCN(Cc2ccccc2)CC1 (stereo not drawn)	?	-24%	?	10%	6%	14%[57.4 µM]
SMILES	DT40 TDP1 no CPT	RORg inh	DT40 TDP1 CPT	ELG1 repair inh	VP16 counter	ALOX12 inh
CN(C)c1ccc(NC(=O)Nc2ccc3c(c2)nnn3C)cc1	-3%	2%	3%	?	23%	-7%
O=C(/C=C/c1ccccc1)N1CCN(CCN2C(=O)c3cccc4cccc(c34)C2=O)CC1	7.3µM*	4%	7.3µM*	10µM*	2%	-17%
COc1ccc(C2c3cc(OC)c(OC)cc3CCN2C(=O)c2ccccc2)cc1OC (stereo not drawn)	9.2µM*	5%	?	6.5µM*	-5%	-8%
O=C(c1ccccc1)[C@@H]1O[C@H]1c1ccc(-c2ccccc2)cc1	4.2µM*	22%	4.2µM*	.	-2%	13%
S=C1NC2(CCCCC2)Cc2ccccc21	?	1.1µM*	?	-12%	?	?
Cc1nc(CCNC(=O)N(C)Cc2ccc3c(c2)OCO3)cs1	.	.	.	.	.	24%
CN(C)S(=O)(=O)c1ccc2nnn(OCC(=O)NC34CC5CC(CC(C5)C3)C4)c2c1	26µM*	13%	?	-2%	-7%	-12%
CCN(CC)c1ccc(C2C(C(=O)OC(C)C)C(=O)CC(C)(O)C2C(=O)OC(C)C)cc1 (stereo not drawn)	13µM*	-1%	15µM*	?	11%	-3%
O=C(Nc1ccn(-c2ccccc2)n1)c1ccc(S(=O)(=O)N2CCCCCC2)cc1	?	-3%	?	5.2µM*	-2%	-19%
O=C(O)c1cccc(C(=O)N2C[C@@H]3C[C@H](C2)c2ccc(NC(=O)c4cccs4)c(=O)n2C3)c1	.	.	.	.	.	-5%
O=C(CC1C(=O)OCCN1Cc1ccccc1)Nc1ccc(Cl)cc1Cl (stereo not drawn)	.	.	.	.	.	-17%
CN(C(=O)CSc1nnc(Nc2ccccc2)s1)c1c(N)n(Cc2ccccc2)c(=O)[nH]c1=O	?	1%	?	4%	1%	0%
CCC(=O)N1CCc2cc(Br)cc(S(=O)(=O)N3CCCC(C(=O)Nc4cccc(C)c4C)C3)c21 (stereo not drawn)	?	.	?	.	.	-22%
COc1ccc(NC(=O)c2cn(CC(C)C)c(=O)c3cc(OC)c(OC)cc23)cc1Cl	21µM*	.	21µM*	.	.	-16%
COc1cc(C(=O)N(Cc2cc3cc(C)ccc3[nH]c2=O)CC2CCCO2)cc(OC)c1OC (stereo not drawn)	1%	-24%	-19%	?	-3%	0%
O=C(C[C@@H]1C/C=C/CC[C@@H](Cc2ccc(F)cc2)C(=O)OC[C@H](Cc2ccccc2)NC1=O)N[C@H](CO)Cc1ccccc1	5.2µM*	.	9.2µM*	?	.	?
O=C1C=CC2(O[C@H](c3ccccc3)[C@@H](c3ccccc3)O2)[C@H](Sc2ccccc2O)C1	0.58µM*	.	0.46µM*	.	.	?
Cc1ccc(Nc2nnc(Cc3ccccc3)c(=O)[nH]2)cc1Cl	.	.	.	.	.	0%
